Each structure is given as a SMILES string. Inconclusive results are not listed. Active and inactive are the calls of the source. The call rests on the fitted dose curve; in most records, active means well fitted curve in the direction sought with a large enough effect; inconclusive means small, poorly fitted or top-dose-only effect, or another doubt; inactive means no such curve, though single readings can be large or run the other way.

Sequence of Calcium and integrin-binding protein 1 (Homo sapiens) (Q99828 whole entry, looked up): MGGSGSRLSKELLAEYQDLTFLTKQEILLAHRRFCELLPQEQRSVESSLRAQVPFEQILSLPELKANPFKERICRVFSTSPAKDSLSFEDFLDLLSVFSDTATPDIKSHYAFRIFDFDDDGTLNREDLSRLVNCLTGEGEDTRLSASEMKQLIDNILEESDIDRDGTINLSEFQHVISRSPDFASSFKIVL

This assay concerns the target Calcium and integrin-binding protein 1 (Homo sapiens) (UniProt Q99828). Nature of the assay: Validation qHTS for Identification of Calcium Integrin Binding protein 1 (CIB1) Competitor (AID 1508618). The following applies: CIB1-GST / FITC-alphaIIb peptide fluorescence polarization; series mostly up to 114 µM. The text has this: Assay Provider: Ulhas P. Naik, PhD
Sidney Kimmel Medical College
Thomas Jefferson University, Philadelphia, PA
Primary function of platelets is to maintain hemostasis. At the site of vascular injury, platelets adhere to adhesive proteins such as collagen and von Willebrand factor. Adherent platelets are activated and generate soluble platelet agonists such as thrombin, ADP and thromboxane A2. Following exposure of circulating platelets to these agonists, results in platelet shape change, granule secretion and activation of platelet integrin alphaIIb-beta3. Ligand binding to activated integrin alphaIIb-beta3 triggers outside-in signaling, leading to platelet aggregation, stabilization of platelet plug, and clot retraction. Upon atherosclerotic plaque rupture also causes platelet plug formation, which underlies a number of cardiovascular diseases such as myocardial infraction and stroke. A number of anti-platelet drugs such as aspirin, clopidogrel, prasugrel, vorapaxar, and eptifibatide are currently available to prevent the thrombotic complications. However, these anti-platelet agents have several limitations including inherent variability in individual responses, developing resistance, and serious bleeding side effects. For these reasons they are not suitable for long-term protection. Based on the experiences with current anti-platelet drugs, it appears that the most useful therapeutic approach is to intersect the secondary responses such as integrin outside-in signaling or recruitment of platelets by TxA2 and secreted ADP. Compounds, which can largely preserve the primary hemostatic function of platelets but inhibit secondary response will be most desired therapeutic agents for treatment of cardiovascular disease.
CIB1 is a calcium integrin binding protein, which specifically interact with the alphaIIb subunit of integrin alphaIIb-beta3. Binding of CIB1 to alphaIIb regulates the outside-in signaling in platelets, which is needed for thrombus stabilization and thrombus growth. […] Therefore, we propose that discovery of a small molecule that can prevent the association of CIB1 and alphaIIb-beta3 will be a potential anti-platelet agent that can block the thrombus formation without undue effect on hemostasis.
To develop fluorescence polarization (FP) assay using fluorescently labeled alphaIIb peptide and CIB1 protein. Using FP assay characterize the binding affinity, competitive inhibition, and acceptable Z factor (0.5 to1) in order to perform the HTS to identify small molecule compound that can prevent CIB1 binding to platelet integrin alphaIIbbeta3. This assay is screened against the NCATS LOPAC library to validate the amenability of the assay to qHTS.
[1] Naik MU, Nigam A, Manrai P, et al. CIB1 deficiency results in impaired thrombosis: the potential role of CIB1 in outside-in signaling through integrin alpha IIb beta 3. J Thromb Haemost. 2009;7(11):1906-1914. doi:10.1111/j.1538-7836.2009.03581.
SEQUENCE No. (1, 2, 3, etc.); […] (e.g., Cells, Incubation, Reagent, etc.); VALUE and DESCRIPTION.
1; Reagent; 3 uL; Protein or buffer (4/3x)
2; Compound; 46 nL; Control inhibitor / compound library
3; Time; 15 min; Room temperature incubation
4; Reagent; 1 uL; Fluorescent labeled peptide (4x)
5; Time; 1000 rpm; Centrifuge
6; Time; 15 min; Room temperature incubation
7; Detection; Ex 480/ Em 540; ViewLux Fluorescence Read
NOTES (numbers refer to sequence above)
1; Protein Mixture: C1B1-GST (final concentrations of 1 uM). Buffer composition: 5 mM HEPES pH 7.4, 125 mM NaCl, 5 mM CaCl2, 0.01% Tween20.
2; Control Inhibitor: unlabeled peptide (final concentration range 17.4 nM to 572 uM). Compound Library final concentration range 18.3 nM to 114 uM.
3; Room temperature incubation.
4; Fluorescent Labeled Peptide: FITC-aIIb (final concentration of 100 nM). Sequence of alphaIIb peptide: Acetyl-[…]-FITC (purity is 95.83%).
6; Room temperature incubation.
[…]
In general terms: In qHTS, concentration-response curves come from the screen itself.
`Nc1cc(Cl)c(NC2=NCCN2)c(Cl)c1`: the outcome was inactive.

As for `CC(CCc1ccccc1)NCC(O)c1ccc(O)c(C(N)=O)c1` (configuration not stated), the outcome was inactive.

`O=C(O)c1cc2cc(Cc3cccnc3)ccc2o1`: the result was inactive.

On to `C[N+]1(CCCCC[N+]2(C)CCCC2)CCCC1`, for which the result was inactive.

With `Oc1ccc(O)cc1`, the outcome was inactive.

For `CC[C@H](C)C(=O)O[C@H]1CCC=C2C=C[C@H](C)[C@H](CC[C@@H]3C[C@@H](O)CC(=O)O3)[C@H]21`, the outcome was inactive.

On to `CCCC1O[C@@H]2C[C@H]3[C@@H]4CCC5=CC(=O)C=C[C@]5(C)[C@H]4[C@@H](O)C[C@]3(C)[C@]2(C(=O)CO)O1` (some centres not stated), for which the result was inactive.

In the case of `CNCCC(Oc1ccccc1C)c1ccccc1` (configuration not stated), the outcome was inactive.

As to `C[C@@H]1C(=O)NC2=Nc3cccc(Cl)c3CN21`, the result was inactive.

Take `O=C1CCC(c2ccc(-n3ccnc3)cc2)=NN1`: the outcome was inactive.

Regarding `CNCCC=C1c2ccccc2CCc2ccccc21`, the result was inactive.

With `N[C@H](CO)C(=O)O`, the outcome was inactive.

With `CCC(NC(C)C)C(O)c1ccc(O)c(O)c1` (configuration not stated), the outcome was inactive.

Take `CC1(C)CCC(NC(=O)[C@@H](N)CCC(=O)O)CC1`: the outcome was inactive.

In the case of `CN1C2CCC1CC(OC(=O)c1c[nH]c3ccccc13)C2` (configuration not stated), the result was inactive.

As to `CC(=O)O[C@H]1C[C@@H]2CC[C@@H]3[C@H](CC[C@@]4(C)[C@H]3C[C@H]([N+]3(C)CCCCC3)[C@@H]4OC(C)=O)[C@@]2(C)C[C@@H]1[N+]1(C)CCCCC1`, the outcome was inactive.

Turning to `N[C@@H](Cc1cnc[nH]1)C(=O)O`, the outcome was inactive.

Regarding `C1CCc2nnnn2CC1`, the result was inactive.

Turning to `CCCn1c(=O)[nH]c(=O)c2[nH]cnc21`, the result was inactive.

Turning to `CC(C)COC(=O)OCN1C(=O)CN(CCN2CC(=O)N(COC(=O)OCC(C)C)C(=O)C2)CC1=O`, the outcome was inactive.

`CC(C)C[C@H]1C(=O)N2CCC[C@H]2[C@]2(O)O[C@](NC(=O)[C@@H]3C=C4c5cccc6[nH]c(Br)c(c56)C[C@H]4N(C)C3)(C(C)C)C(=O)N12`: the outcome was inactive.

In the case of `COc1cc2c(cc1O)CC[C@@H]1[C@@H]2CC[C@]2(C)[C@@H](O)CC[C@@H]12`, the result was inactive.

For the origin of these results see PubChem BioAssay (NCATS).
